PubChem BioAssay (EPA / NIEHS)
Activity calls are given as the source filed them. The calls were made as follows: active = hit-call score of the fitted dose curve at least 0.9, where 1 is the maximum; inactive = score below 0.9.

What was measured:
Details in all cases: mRNA level, 48 h; actives raise or lower the signal
[1] = read-out: Cytochrome P450 3A4 (Homo sapiens) (UniProt P08684); test: LTEA_HepaRG_CYP3A4: Life Technologies and Expression Analysis (LTEA) Assay for CYP3A4 using HepaRG (AID 2283487)
How it was run: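 CYP3A4 transcript measured by TaqMan qRT-PCR and normalized to three housekeeping genes after 48 h chemical exposure of human HepaRG cells. Top concentration 100 uM, half-log steps, 0.5% DMSO vehicle; gain or loss fitted against DMSO baseline.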

[2] = read-out: DNA damage-inducible transcript 3 (DDIT3), DDIT3 (gene 1649); test: LTEA_HepaRG_DDIT3: Life Technologies and Expression Analysis (LTEA) Assay for DNA damage-inducible transcript 3 (DDIT3) using HepaRG (AID 2283488)
How it was run: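 Changes in DDIT3 transcript, in either direction relative to 0.5% DMSO vehicle, were quantified by TaqMan qRT-PCR after 48 h chemical exposure of HepaRG cells at 8 concentrations, maximum 100 uM.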

[3] = read-out: Pro-epidermal growth factor (Homo sapiens) (UniProt P01133); test: LTEA_HepaRG_EGF: Life Technologies and Expression Analysis (LTEA) Assay for Epidermal growth factor (EGF) using HepaRG (AID 2283489)
How it was run: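 EGF expression changes in human HepaRG cells are scored by bidirectional fitting relative to 0.5% DMSO controls. Chemicals are tested at eight half-log concentrations up to 100 uM for 48 h in serum-free induction medium.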

[4] = read-out: Early growth response protein 1 (EGR1) transcription factor, EGR1 (gene 1958); test: LTEA_HepaRG_EGR1: Life Technologies and Expression Analysis (LTEA) Assay for Early growth response protein 1 (EGR1) transcription factor using HepaRG (AID 2283490)
How it was run: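 Differentiated human HepaRG cells in serum-free induction medium were exposed in duplicate for 48 h to eight concentrations (top 100 uM, half-log steps) in 0.5% DMSO. EGR1 mRNA was quantified by qRT-PCR, normalized to ACTB, GAPDH and POLR2A, and fitted bidirectionally versus DMSO.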

[5] = read-out: Ezrin (EZR), EZR (gene 7430); test: LTEA_HepaRG_EZR: Life Technologies and Expression Analysis (LTEA) Assay for Ezrin (EZR) using HepaRG (AID 2283491)
How it was run: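 HepaRG, 48 h chemical exposure, 8-pt half-log series from 100 uM, 0.5% DMSO vehicle, duplicates. Read-out: EZR mRNA by TaqMan qRT-PCR (Fluidigm array), housekeeping-normalized; bidirectional curve fit vs DMSO baseline.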

[6] = read-out: Cytochrome P450 3A7 (Homo sapiens) (UniProt P24462); test: LTEA_HepaRG_CYP3A7: Life Technologies and Expression Analysis (LTEA) Assay for CYP3A7 using HepaRG (AID 2283492)
How it was run: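 Cells were thawed, plated, cultured 48 h, then treated for a further 48 h with chemicals (eight-point half-log series from 100 uM, 0.5% DMSO). RNA was isolated and CYP3A7 expression quantified by qRT-PCR normalised to ACTB, GAPDH and POLR2A.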

[7] = read-out: Fatty Acid-Binding Protein 1 (FABP1), FABP1 (gene 2168); test: LTEA_HepaRG_FABP1: Life Technologies and Expression Analysis (LTEA) Assay for Fatty Acid-Binding Protein 1 (FABP1) using HepaRG (AID 2283494)
How it was run: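 Differentiated human HepaRG cells were exposed in duplicate for 48 h in serum-free induction medium to 8-point half-log concentration series topping at 100 uM in 0.5% DMSO. FABP1 mRNA measured by TaqMan qRT-PCR, normalized to ACTB/GAPDH/POLR2A; bidirectional fit versus DMSO.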

[8] = read-out: Cytochrome P450 4A22 (Homo sapiens) (UniProt Q5TCH4); test: LTEA_HepaRG_CYP4A22: Life Technologies and Expression Analysis (LTEA) Assay for Cytochrome P450 4A22 (CYP4A22) using HepaRG (AID 2283495)
How it was run: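 Cryopreserved HepaRG cells, plated and cultured 48 h, then switched to serum-free induction medium and treated 48 h (duplicates, up to 100 uM, half-log steps, 0.5% DMSO). Expression change of CYP4A22 was fitted bidirectionally against vehicle.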

[9] = read-out: Cytochrome P450 7A1 (Homo sapiens) (UniProt P22680); test: LTEA_HepaRG_CYP7A1: Life Technologies and Expression Analysis (LTEA) Assay for Cytochrome P450 7A1 (CYP7A1) using HepaRG (AID 2283496)
How it was run: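 Gene expression endpoint in human HepaRG liver cells treated for 48 h with test chemicals (up to 100 uM, 0.5% DMSO). Values come from bidirectional concentration-response fitting versus DMSO.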

[10] = read-out: Glutathione S-Transferase (GSTA2), GSTA2 (gene 2939); test: LTEA_HepaRG_GSTA2: Life Technologies and Expression Analysis (LTEA) Assay for Glutathione S-Transferase (GSTA2) using HepaRG (AID 2283497)
How it was run: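 Human HepaRG cells, plated 48 h, then exposed in serum-free induction medium for 48 h to eight half-log concentrations up to 100 uM in 0.5% DMSO, duplicate. GSTA2 mRNA by qRT-PCR, normalized to ACTB/GAPDH/POLR2A; bidirectional fit versus DMSO.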

[11] = read-out: Glutamate-cysteine ligase catalytic (GCLC), GCLC (gene 2729); test: LTEA_HepaRG_GCLC: Life Technologies and Expression Analysis (LTEA) Assay for Glutamate-cysteine ligase catalytic (GCLC) using HepaRG (AID 2283498)
How it was run: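 Differentiated human HepaRG cells, plated 48 h then switched to serum-free induction medium, were exposed in duplicate for 48 h to 8 half-log concentrations topping at 100 uM in 0.5% DMSO. GCLC mRNA was quantified by qRT-PCR against ACTB, GAPDH and POLR2A.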

[12] = read-out: Glutamate-cysteine ligase regulatory (GCLM), GCLM (gene 2730); test: LTEA_HepaRG_GCLM: Life Technologies and Expression Analysis (LTEA) Assay for Glutamate-cysteine ligase regulatory (GCLM) using HepaRG (AID 2283500)
How it was run: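 Human liver HepaRG cultures receive test chemicals for 48 hours at up to 100 uM in 0.5% DMSO. GCLM expression is measured by qRT-PCR and analysed for increases or decreases against vehicle.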

[13] = read-out: Glutathione S-transferase M3 (GSTM3), GSTM3 (gene 2947); test: LTEA_HepaRG_GSTM3: Life Technologies and Expression Analysis (LTEA) Assay for Glutathione S-transferase M3 (GSTM3) using HepaRG (AID 2283501)
How it was run: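 Changes in GSTM3 expression, an oxidative-stress marker, were scored by bidirectional curve fitting against 0.5% DMSO vehicle. Human HepaRG cultures received chemicals for 48 h in duplicate, highest concentration 100 uM with half-log dilutions.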

[14] = read-out: Heat shock 70 kDa protein 1 (HSPA1A), gene 3303; test: LTEA_HepaRG_HSPA1A: Life Technologies and Expression Analysis (LTEA) Assay for Heat shock 70 kDa protein 1 (HSPA1A) using HepaRG (AID 2283502)
How it was run: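 HSPA1A induction in human HepaRG liver cells is measured after 48 h of chemical treatment (100 uM maximum, 0.5% DMSO vehicle). Expression comes from qRT-PCR normalized to endogenous controls.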

[15] = read-out: Hypoxia-inducible factor 1-alpha (Homo sapiens) (UniProt Q16665); test: LTEA_HepaRG_HIF1A: Life Technologies and Expression Analysis (LTEA) Assay for Hypoxia-inducible factor 1 (HIF1A) Trancription factor using HepaRG (AID 2283503)
How it was run: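 HepaRG, 48 h exposure, 8-pt half-log series from 100 uM, 0.5% DMSO vehicle, duplicates. Readout: HIF1A transcript by qRT-PCR (Fluidigm array), housekeeping-normalised. Bidirectional curve fit vs DMSO baseline.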

[16] = read-out: 3-Hydroxy-3-Methylglutaryl-CoA Synthase 2 (HMGCS2), HMGCS2 (gene 3158); test: LTEA_HepaRG_HMGCS2: Life Technologies and Expression Analysis (LTEA) Assay for 3-Hydroxy-3-Methylglutaryl-CoA Synthase 2 (HMGCS2) using HepaRG (AID 2283504)
How it was run: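 Expression of HMGCS2 in human HepaRG liver cells is measured by qRT-PCR 48 h after dosing (highest 100 uM, half-log series, 0.5% DMSO). Values come from bidirectional concentration-response fitting with DMSO as baseline.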

[17] = read-out: HGF (gene 3082); test: LTEA_HepaRG_HGF: Life Technologies and Expression Analysis (LTEA) Assay for Hepatocyte Growth Facto (HGF) using HepaRG (AID 2283505)
How it was run: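 Gain or loss of HGF mRNA in human HepaRG liver cells after 48 h chemical exposure; eight concentrations up to 100 uM with 0.5% DMSO vehicle, quantified by TaqMan qRT-PCR.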

[18] = read-out: Insulin Like Growth Factor 1 (IGF1), IGF1 (gene 3479); test: LTEA_HepaRG_IGF1: Life Technologies and Expression Analysis (LTEA) Assay for Insulin Like Growth Factor 1 (IGF1) using HepaRG (AID 2283506)
How it was run: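 Using human HepaRG liver cells, IGF1 transcript induction or suppression is measured 48 h after dosing across eight concentrations capped at 100 uM. Values derive from bidirectional concentration-response fitting with DMSO as baseline.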

[19] = read-out: CYP3A5 (gene 1577); test: LTEA_HepaRG_CYP3A5: Life Technologies and Expression Analysis (LTEA) Assay for CYP3A5 using HepaRG (AID 2283493)
How it was run: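 mRNA induction or loss of CYP3A5 assessed in HepaRG after 48 h dosing, 100 uM top concentration, duplicate wells; TaqMan qRT-PCR with ACTB, GAPDH, POLR2A normalization; 0.5% DMSO as negative control.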

[20] = read-out: growth arrest and DNA damage 45 (GADD45G), GADD45G (gene 10912); test: LTEA_HepaRG_GADD45G: Life Technologies and Expression Analysis (LTEA) Assay for growth arrest and DNA damage 45 (GADD45G) using HepaRG (AID 2283499)
How it was run: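 Human hepatic HepaRG line treated 48 h with chemicals (eight concentrations, half-log steps from 100 uM); transcript induction or repression of GADD45G scored by qRT-PCR versus DMSO vehicle.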

Measured: AC50

Chain of Cytochrome P450 3A4 (Homo sapiens) (P08684 whole entry, looked up): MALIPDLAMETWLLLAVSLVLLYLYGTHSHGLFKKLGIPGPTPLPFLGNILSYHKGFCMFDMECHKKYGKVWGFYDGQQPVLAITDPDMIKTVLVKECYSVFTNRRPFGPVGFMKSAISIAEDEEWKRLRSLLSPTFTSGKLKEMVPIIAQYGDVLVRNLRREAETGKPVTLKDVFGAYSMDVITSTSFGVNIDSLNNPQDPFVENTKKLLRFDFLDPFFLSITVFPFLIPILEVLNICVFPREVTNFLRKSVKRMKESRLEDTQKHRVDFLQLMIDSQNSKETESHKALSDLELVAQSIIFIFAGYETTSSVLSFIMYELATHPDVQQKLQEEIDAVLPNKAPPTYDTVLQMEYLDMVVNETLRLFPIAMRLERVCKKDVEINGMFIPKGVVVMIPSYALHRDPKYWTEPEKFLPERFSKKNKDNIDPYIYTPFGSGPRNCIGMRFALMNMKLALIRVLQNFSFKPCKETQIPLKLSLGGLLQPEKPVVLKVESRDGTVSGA
Chain of Hypoxia-inducible factor 1-alpha (Homo sapiens) (Q16665 whole entry, looked up): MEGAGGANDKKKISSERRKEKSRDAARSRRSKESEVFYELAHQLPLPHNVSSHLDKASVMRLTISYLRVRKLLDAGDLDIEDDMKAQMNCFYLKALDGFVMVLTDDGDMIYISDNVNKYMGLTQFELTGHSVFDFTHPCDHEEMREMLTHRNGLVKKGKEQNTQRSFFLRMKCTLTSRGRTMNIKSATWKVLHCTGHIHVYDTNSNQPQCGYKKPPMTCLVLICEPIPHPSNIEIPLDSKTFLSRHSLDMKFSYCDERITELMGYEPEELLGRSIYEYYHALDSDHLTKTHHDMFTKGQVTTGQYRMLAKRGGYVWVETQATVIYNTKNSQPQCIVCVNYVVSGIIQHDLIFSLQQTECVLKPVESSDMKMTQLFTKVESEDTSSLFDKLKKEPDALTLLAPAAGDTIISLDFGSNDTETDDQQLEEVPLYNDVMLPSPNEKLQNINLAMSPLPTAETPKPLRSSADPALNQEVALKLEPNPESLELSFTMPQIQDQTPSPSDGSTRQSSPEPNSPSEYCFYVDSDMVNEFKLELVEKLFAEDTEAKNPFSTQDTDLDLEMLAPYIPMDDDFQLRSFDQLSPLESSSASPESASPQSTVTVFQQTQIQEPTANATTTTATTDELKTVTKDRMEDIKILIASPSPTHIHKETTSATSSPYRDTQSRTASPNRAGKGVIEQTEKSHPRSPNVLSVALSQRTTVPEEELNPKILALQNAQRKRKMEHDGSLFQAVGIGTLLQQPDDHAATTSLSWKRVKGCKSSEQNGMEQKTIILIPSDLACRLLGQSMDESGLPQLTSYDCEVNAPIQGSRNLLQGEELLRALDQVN
Chain of Cytochrome P450 3A7 (Homo sapiens) (P24462 whole entry, looked up): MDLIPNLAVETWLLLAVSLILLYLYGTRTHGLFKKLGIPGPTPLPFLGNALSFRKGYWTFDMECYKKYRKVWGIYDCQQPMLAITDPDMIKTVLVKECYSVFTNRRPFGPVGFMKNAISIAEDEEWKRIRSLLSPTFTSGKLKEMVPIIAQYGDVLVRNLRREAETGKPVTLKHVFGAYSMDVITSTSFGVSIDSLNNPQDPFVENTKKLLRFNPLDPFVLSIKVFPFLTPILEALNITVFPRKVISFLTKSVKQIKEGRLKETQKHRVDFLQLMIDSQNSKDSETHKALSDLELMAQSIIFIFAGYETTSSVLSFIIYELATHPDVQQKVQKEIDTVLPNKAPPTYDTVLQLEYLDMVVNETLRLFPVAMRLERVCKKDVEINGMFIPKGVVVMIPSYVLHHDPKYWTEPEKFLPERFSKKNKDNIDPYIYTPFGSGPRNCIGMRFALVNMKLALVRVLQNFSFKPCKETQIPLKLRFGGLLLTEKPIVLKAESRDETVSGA

CCC(C)(c1ccc(O)cc1)c1ccc(O)cc1
active: [9] 50 µM
not listed: [19] | [20]
inactive: all other assays above

Cc1cc(O)ccc1Cl
not listed: [19] | [20]
inactive: all other assays above

Clc1ccc(C(c2ccccc2Cl)C(Cl)(Cl)Cl)cc1 (stereo not given)
active: [1] 2.46 µM | [2] 74.6 µM | [4] 11.9 µM | [6] 0.41 µM | [7] 33.9 µM | [9] 15.3 µM | [14] 12 µM | [16] 50 µM | [18] 31.3 µM
inactive: [3] | [5] | [19] | [10] | [11] | [12] | [13] | [15] | [17]

Cc1cc2c3c(c1)C(c1ccccc1)=N[C@@H](NC(=O)c1ccncc1)C(=O)N3CC2
inactive: [3] | [19] | [10] | [11] | [20] | [12] | [13] | [15] | [17]
active: [1] 3.86 µM | [2] 75.6 µM | [5] 50 µM | [6] 12.2 µM | [7] 50 µM | [8] 36 µM | [9] 50 µM | [14] 50 µM | [16] 71.2 µM | [18] 39.3 µM

Nc1ccc(-c2ccc(N)cc2)cc1
active: [8] 8.3 µM | [9] 1.44 µM
not listed: [6] | [19] | [20]
inactive: all other assays above
